{
  "source": "PubChem BioAssay AID1578",
  "about": "(Sanford-Burnham Center for Chemical Genomics, 2009)",
  "note": "About 3,000 (1%) of roughly 290,000 compounds were called active. Many of the other results were omitted from the sample, so actives are more common in it than they were. Values without a mark were called inactive. Cut-off read from the data, not from the text of the source: active = inhibition mostly above about 36% (no sharp cut-off); inactive = mostly below about 34%.",
  "data": [
    {"assay": "NOD1 signaling inhibitors, primary screen, cell-based, luminescence, uHTS (AID 1578);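 note: HEK-293T reporter cells stimulated with the NOD1 agonist gamma-tri-DAP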", "settings": "NOD1-driven NF-kB luciferase reporter cells, at 4 µM, stronger effect = higher value", "values": [
      {"smiles": "NC(=O)COc1ccc(/C=N\\NC(=O)c2ccc(-c3ccccc3)cc2)cc1", "inhibition": "2.5%"},
      {"smiles": "CC(C)Cc1nc2sc3c(NCc4ccco4)ncnc3c2c2c1COC(C)(C)C2", "inhibition": "-25.1%"},
      {"smiles": "O=C(Nc1sc2c(c1C(=O)O)CCCC2)c1cccs1", "inhibition": "43.6%"},
      {"smiles": "COCCN1CCN(C(=O)C2CCC(=O)N(Cc3ccccc3OC)C2)CC1", "note": "(stereo not drawn)", "inhibition": "-18.1%"},
      {"smiles": "CCOC(=O)NC(=O)/C(C#N)=N\\Nc1cccc(Cl)c1", "inhibition": "55.7% (active)"},
      {"smiles": "CC(C)[C@H](N)c1nnc(SCc2ccc(Cl)cc2)o1", "inhibition": "-4.6%"},
      {"smiles": "CCN1CCN(c2ccc(NC(=O)c3cnccn3)cc2)CC1", "inhibition": "-37.5%"},
      {"smiles": "COc1cccc(NC(=S)N2C3CCCC2CC(NC(=O)C2CC2)C3)c1", "note": "(stereo not drawn)", "inhibition": "-11.4%"},
      {"smiles": "O=C(N/N=C/C=C/c1ccccc1)c1cc(C2CC2)[nH]n1", "inhibition": "0.1%"},
      {"smiles": "CCCn1nc([N+](=O)[O-])c(C(C#N)c2nc3ccccc3o2)c(Cl)c1=O", "note": "(stereo not drawn)", "inhibition": "80.5% (active)"},
      {"smiles": "CCc1ccc(-n2cccc2/C=C2/C(=N)N3C(=NC2=O)SN=C3S(C)(=O)=O)cc1", "inhibition": "1.2%"},
      {"smiles": "Cc1ccc(C(=O)Nc2ccc(-c3csc(C)n3)cc2)cc1", "inhibition": "-53.9%"},
      {"smiles": "COc1ccc(C(=O)N/N=C/c2c(C)[nH]c(=O)[nH]c2=O)cc1", "inhibition": "-27.4%"},
      {"smiles": "COc1cc(/C=N/Nc2snc(SC)c2C#N)cc(OC)c1OC", "inhibition": "68.9% (active)"},
      {"smiles": "CCOC(=O)c1ccc(N=c2sc(C(=O)OC)cc(=O)n2Cc2ccc3c(c2)OCO3)cc1", "inhibition": "22.1%"},
      {"smiles": "O=C(Nc1ccc(Br)c(C(F)(F)F)c1)c1ccc(C(F)(F)F)cc1", "inhibition": "41.9% (active)"},
      {"smiles": "CC(C)COC(=O)c1cccc2c1-c1ccccc1/C2=N\\O", "inhibition": "14.1%"},
      {"smiles": "COc1ccc(/C=C/C(=O)c2ccncc2)c2ccccc12", "inhibition": "6.3%"},
      {"smiles": "CC1CCN(S(=O)(=O)c2ccc3c(c2)NC(=O)CS3)CC1", "inhibition": "-43.2%"},
      {"smiles": "O=C(N/N=C/c1ccc(O)cc1)c1ccc(NC(=O)c2ccccc2Br)cc1", "inhibition": "-3.3%"},
      {"smiles": "Cc1onc(-c2c(F)cccc2Cl)c1C(=O)NC(=S)NC1CCS(=O)(=O)C1", "note": "(stereo not drawn)", "inhibition": "-19.3%"},
      {"smiles": "CC(=O)C(C)Sc1nnc(-c2ccccc2F)n1C1CC1", "note": "(stereo not drawn)", "inhibition": "-26.2%"},
      {"smiles": "Cc1nn(Cc2ccc(F)cc2)c(C)c1NC(=O)CCCn1nc([N+](=O)[O-])cc1C", "inhibition": "-34.8%"},
      {"smiles": "COc1cccc2c1OC1(C)CC2/C(=C(\\C)O)C(=O)N1", "note": "(stereo not drawn)", "inhibition": "-20.8%"},
      {"smiles": "O=C(O)c1ccc(S(=O)(=O)c2ccc3c(c2)C(=O)N(c2ccc(Br)cc2)C3=O)cc1", "inhibition": "-8.2%"},
      {"smiles": "COC(=O)C1=C(CSc2nc3ccccc3s2)NC(=O)NC1c1ccc(F)cc1", "note": "(stereo not drawn)", "inhibition": "-25.4%"},
      {"smiles": "CC(=O)Nc1ccc(NC(=O)c2nc(S(=O)(=O)Cc3cccc(C)c3)ncc2Cl)cc1", "inhibition": "8.3%"},
      {"smiles": "COc1cccc(C2CC(c3cccs3)=NN2S(C)(=O)=O)c1", "note": "(stereo not drawn)", "inhibition": "47.7% (active)"},
      {"smiles": "O=C(Nc1cc(Sc2ccccn2)cc([N+](=O)[O-])c1)c1ccc(Cl)cc1", "inhibition": "74.1% (active)"},
      {"smiles": "COc1ccccc1CNC(=O)c1ccccc1OC", "inhibition": "-29.5%"},
      {"smiles": "Oc1nc(Nc2ccccc2)sc1/C=C1\\C=Nc2ccccc21", "inhibition": "-13.5%"},
      {"smiles": "COc1ccc(NC(=O)N2c3ccccc3CC2C)cc1OC", "note": "(stereo not drawn)", "inhibition": "-26.9%"},
      {"smiles": "FC(F)(F)c1ccc(/C=N/NC(=S)NC2CCCCC2)cc1", "inhibition": "-19.8%"},
      {"smiles": "Cc1ccccc1Oc1ncnc(N)c1[N+](=O)[O-]", "inhibition": "4.6%"},
      {"smiles": "Nc1nc2ccccc2n1C(=O)c1ccccc1", "inhibition": "-26.6%"},
      {"smiles": "O=S(=O)(c1ccc(Cl)cc1)N1CCC2(CC1)CO2", "inhibition": "-17.5%"},
      {"smiles": "COc1ccc(C(=O)N(Cc2ccco2)Cc2cccs2)c(O)c1", "inhibition": "29.1%"},
      {"smiles": "CCOc1ccc(N(CC(=O)N2CCCCC2)S(=O)(=O)c2ccc(Cl)cc2)cc1", "inhibition": "5.7%"},
      {"smiles": "CC(=O)Nc1ccc(S(=O)(=O)N/N=C/c2cccnc2)cc1", "inhibition": "-27.3%"},
      {"smiles": "C=CCNc1nc(C(=O)OCC(=O)c2ccc(C)c([N+](=O)[O-])c2)cs1", "inhibition": "-31.1%"},
      {"smiles": "CC(=O)Nc1ccc(NC(=O)C(C)Sc2nnc(-c3cccs3)o2)cc1", "note": "(stereo not drawn)", "inhibition": "-14.2%"},
      {"smiles": "COc1ccc(C(CNC(=O)COc2ccc(C)c(C)c2)N2CCCCC2)cc1", "note": "(stereo not drawn)", "inhibition": "10.5%"},
      {"smiles": "Cc1ccccc1SCC(=O)N/N=C/c1ccc(F)cc1", "inhibition": "4.1%"},
      {"smiles": "CCCCc1ccc(NC(=O)C(=O)NCCN2CCN(C(=O)c3ccc([N+](=O)[O-])cc3)CC2)cc1", "inhibition": "0.1%"},
      {"smiles": "Cc1cc(N=CC2=C(O)CC(C)(C)CC2=O)no1", "inhibition": "13.1%"},
      {"smiles": "Nc1nc(NCC(=O)O)nc(NCc2ccccc2)c1[N+](=O)[O-]", "inhibition": "-13.3%"},
      {"smiles": "C(=C\\c1ccc2ccccc2n1)/c1ccccc1", "inhibition": "0%"},
      {"smiles": "Cc1ccccc1NC(=O)c1ccc(-c2ccc(Cl)cc2Cl)o1", "inhibition": "-41.4%"},
      {"smiles": "Cc1ccccc1Cn1c(C)nc2ccc([N+](=O)[O-])cc2c1=O", "inhibition": "-19.5%"},
      {"smiles": "CN(C1CCCCC1)C(CNS(=O)(=O)c1ccc(Cl)cc1)c1ccccc1", "note": "(stereo not drawn)", "inhibition": "-15.5%"},
      {"smiles": "COc1ccc(Cl)cc1C(=O)Nc1cccc2ncccc12", "inhibition": "13.1%"},
      {"smiles": "CC(=O)c1sc(Nc2nc3ccc(F)cc3s2)nc1C", "inhibition": "-20.9%"},
      {"smiles": "CC1(C)CC(=O)C2=C(C1)Nc1ccccc1N=C2", "inhibition": "59.6% (active)"},
      {"smiles": "O=C(O)CCn1c(SCCOc2ccccc2)nc2ccccc21", "inhibition": "-29.9%"},
      {"smiles": "O=C(NCCc1ccccc1)c1cccc2c1C(=O)N(C1CCCCC1)C2", "inhibition": "-19.5%"},
      {"smiles": "Cc1csc(NC(=O)c2ccc(C(=O)Nc3nc(C)cs3)cc2)n1", "inhibition": "2.7%"},
      {"smiles": "C=C1CCC[C@]2(C)C[C@H]3OC(=O)C(CNCC(OC)OC)[C@H]3CC12", "note": "(stereo partly drawn)", "inhibition": "-18%"},
      {"smiles": "COc1ccc(C2CC(c3cccs3)=NN2c2nc(-c3ccccc3)cs2)cc1OC", "note": "(stereo not drawn)", "inhibition": "-16.1%"},
      {"smiles": "O=C(CCl)c1ccc2c(c1)CCN2C(=O)C1CC1", "inhibition": "76.4% (active)"},
      {"smiles": "O=C(COC(=O)c1ccc(S(=O)(=O)N2CCc3ccccc3C2)cc1)NC1CCS(=O)(=O)C1", "note": "(stereo not drawn)", "inhibition": "3.9%"},
      {"smiles": "c1ccc(COc2cccc(CNCc3cccs3)c2)cc1", "inhibition": "-31.8%"},
      {"smiles": "CC1CN(C(=O)c2cc3ccccc3oc2=O)CC(C)O1", "note": "(stereo not drawn)", "inhibition": "0.9%"},
      {"smiles": "Cc1nc(SCC(=O)N2CCCc3ccccc32)c2oc3ccccc3c2n1", "inhibition": "-0.3%"},
      {"smiles": "CC1(c2cc([N+](=O)[O-])cc([N+](=O)[O-])c2)CC(C)(C)N(C(=O)c2ccccc2)c2ccccc21", "note": "(stereo not drawn)", "inhibition": "4.5%"},
      {"smiles": "Cc1nc(CN(C)C(=O)c2cc(COc3c(F)cccc3F)on2)cs1", "inhibition": "-40.5%"},
      {"smiles": "O=C(OCc1nc2ccccc2s1)c1ccc([N+](=O)[O-])o1", "inhibition": "-43.7%"},
      {"smiles": "Cc1ccc2cc(CCl)c(Cl)nc2c1", "inhibition": "50.2% (active)"},
      {"smiles": "C=CCNc1cnn(-c2ccc(C)cc2)c(=O)c1Sc1ccc(C)cc1", "inhibition": "11.6%"},
      {"smiles": "Cc1[nH]nc(SCC(=O)Nc2cccc(O)c2)c1[N+](=O)[O-]", "inhibition": "-37.4%"},
      {"smiles": "CC(C)(C)NC(=O)CN(C(=O)C1CSC(=O)C1)c1ccc2c(c1)OCCO2", "note": "(stereo not drawn)", "inhibition": "-20.5%"},
      {"smiles": "O=C(/C=C\\Nc1ccc2c(c1)OCO2)c1ccc2c(c1)OCO2", "inhibition": "-48.7%"},
      {"smiles": "CC[n+]1c(/C=C2/C=C(C)CC(C)(C)C2)sc2ccc(OC)cc21", "inhibition": "77.4% (active)"},
      {"smiles": "O=C(Nc1ccc([N+](=O)[O-])cc1)C(=O)Nc1cccc(C(=O)O)c1", "inhibition": "79.5% (active)"},
      {"smiles": "COc1cccc2c1cc1c(=O)n(CC(=O)N3CCCCCC3)nc(C)n12", "inhibition": "-16%"},
      {"smiles": "CCC(=O)N1CCN(c2nc(-c3ccc(Cl)cc3)cs2)CC1", "inhibition": "-12.7%"},
      {"smiles": "CC1CCN(c2ccc([N+](=O)[O-])cc2C(=O)O)CC1", "inhibition": "-6.6%"},
      {"smiles": "CCOc1ccccc1C1C(C#N)=C(N)Oc2cc(C)n(Cc3ccccn3)c(=O)c21", "note": "(stereo not drawn)", "inhibition": "4.8%"},
      {"smiles": "COC(=O)c1c(NC(=O)CN2C(=O)NC3(CCC(C(C)(C)C)CC3)C2=O)sc2c1CCCCC2", "note": "(stereo not drawn)", "inhibition": "-10.4%"},
      {"smiles": "O=C(CSc1nnc(Cn2nnc3ccccc32)o1)N(Cc1ccc(F)cc1)c1ccccc1", "inhibition": "37.1%"},
      {"smiles": "Cc1ccc2cc(C#N)c(NCc3ccco3)nc2c1", "inhibition": "-2.1%"},
      {"smiles": "C/C(=N\\Nc1nc2ccccc2[nH]1)c1cc2ccccc2o1", "inhibition": "-21.6%"},
      {"smiles": "O=C(COc1ccc2ccc(=O)oc2c1)Nc1cccnc1", "inhibition": "-31.3%"},
      {"smiles": "Cc1cc(C)c(C(=O)COC(=O)CCNS(=O)(=O)c2c(Cl)cccc2Cl)cc1C", "inhibition": "-13.2%"},
      {"smiles": "COc1ccc(O)c(-c2[nH]ncc2C(=O)c2ccccc2C)c1", "inhibition": "26.5%"},
      {"smiles": "COc1cccc2c1C(=O)c1c(O)c3c(c(O)c1C2=O)C[C@@](O)(C(=O)CO)C[C@@H]3O[C@H]1C[C@H](N)[C@H](O)[C@H](C)O1", "inhibition": "78.6% (active)"},
      {"smiles": "CCOc1ccc(-c2nc(N)ncc2-c2ccc(OC)cc2)c(O)c1", "inhibition": "7.2%"},
      {"smiles": "Cc1ccc(S(=O)(=O)NCc2ccc(C(=O)N3CCCC3)cc2)cc1", "inhibition": "-46%"},
      {"smiles": "Cc1nc(SCc2ccc(O)c([N+](=O)[O-])c2)c([N+](=O)[O-])[nH]1", "inhibition": "-13.5%"},
      {"smiles": "Cc1ccc(CNC(=O)CCS(=O)(=O)c2cc3c(cc2Cl)NC(=O)CO3)o1", "inhibition": "-10.7%"},
      {"smiles": "CCOC(=O)C1(CC)NC(c2ccc(OC)c(OC)c2)C2C(=O)N(c3cccc(C(C)=O)c3)C(=O)C21", "note": "(stereo not drawn)", "inhibition": "-2.3%"},
      {"smiles": "CCCCCCn1ccc(=N)cc1", "inhibition": "41.6%"},
      {"smiles": "O=S(=O)(/N=C(/Nc1ccccn1)c1ccccc1)c1ccccc1", "inhibition": "5.7%"},
      {"smiles": "O=C(NCC(O)c1ccc([N+](=O)[O-])cc1)Nc1ccccc1", "note": "(stereo not drawn)", "inhibition": "-4.6%"},
      {"smiles": "COc1cccc(OCc2cc(C(=O)NCc3ccccn3)no2)c1", "inhibition": "-60.1%"},
      {"smiles": "CCN1/C(=C2\\SC(=S)N(Cc3ccccc3)C2=O)Sc2ccccc21", "inhibition": "4.6%"},
      {"smiles": "O=C1CCC(c2ccccc2)N1C(=O)c1cccnc1", "note": "(stereo not drawn)", "inhibition": "-12.6%"},
      {"smiles": "O=C(NCCOc1ccccc1)C1CCC(=O)N(CCCN2CCOCC2)C1", "note": "(stereo not drawn)", "inhibition": "-28.6%"},
      {"smiles": "Cc1cc(C(=O)CSc2nncn2C)c(C)n1-c1ccccc1", "inhibition": "-35.2%"}
    ]}
  ]
}
